This assay concerns VDR:RXRa (NR concentration 270 nM, RXRa partner concentration 90 nM). The assay can be described thus: PBM binding z-score (relative to random genomic background probes); higher = stronger binding; sequences stand for … in GC…GCGATTGACAGCGTAGAATGAAGG
The method, then: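 Protein-binding microarray (Agilent 4x180K custom design, double-stranded 60-nt probes: 5' GC cap, 34-nt variable region, 24-nt constant primer region; full probe sequence given). Purified or IVT nuclear receptor:RXRα heterodimers (3:1 NR:RXRα, mostly 270:90 nM) or homodimers were incubated for 1 h in PBS with 2% milk and no ligand, then detected with Alexa488 antibodies. Fluorescence from o1-orientation probes (~5 replicates averaged) was converted to z-scores against 500 random hg19 background probes. Variable regions are seed direct-repeat (DR0–DR5) sites, all their single-nucleotide variants and half-site ablations.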
For TTACCAAGGTGCAGGTCGTTGATCCCTCTGTAGA, the PBM binding z-score was found to be 0.558. CCAACTAGGTCATCCAGGACAGTGAATACATTGA had a PBM binding z-score of 4.58. To CGTCAAAGTTCAAGGTAACCTAACAGAAAGCAGC belongs 3.96. The figure for TGAATGAGGTTATAAGATCAAGGAACGTTGCAAA is 1.1; for ATATGTAGGTTACAGCCGGGTCATTCAGGCTATG it is 4.1. To ATATCTAGGTTACATCCGGGTCATTCAGGCTATG belongs 4.23; to CGTACAGGGTCAGCTAGGCCAGAGTAGGGACGGC, 3.78. For ACAGAAAGGTGAGTGAAGGTAACTCAGCTGGACG, the PBM binding z-score turned out to be 0.368.

CGTCCGAGGTCAGCAGGTCAGTGAAAGCGACGTG: the PBM binding z-score is 4.86. To CCTACTAGGCCAAAAAGGTCATTGATGCCGATAA belongs 5.16; to ATATGTAGGATAAGGGTCATTCAGGTTGGTTCGC, 5.49; to GCATATAGGTAATACAAGCTGAAAGTCCGATTGT, -0.105. As to GCGACTGGGGCAAAGCAGGTTACCAAAAGGTTGG, the PBM binding z-score was 0.136. To CAAACTAGGTCACGTAAGGTCAAAGTCGAATGAC belongs 7.01; to TAGCCTGGGTCATTGGGCCAGTATAGTACGCATC, 1.97; to GCTTGTAGATCAAGGTTAGGAAAGACTAAGCTAA, -0.45.

In the case of CGTCCAAGGTCATAGGAGGTCAGTGAAGACAGAT, the PBM binding z-score is 6.46. As to ATATGTAGGTTATCGGGTCAATCAGTTTGCGCAT, the PBM binding z-score turned out to be 5.29. To TCTGCTAGGTCAGTTGGTCAGCTGACGAGCTGCC belongs -0.0967; to CAGCCTAGGTCAGGGCCATTATAGGAGGAACGTT, 0.399. To ATCCCTAGGTAAAAGTTCAGTGAATCCCGAGGAT belongs 0.958; to CCGTCTGGGGCAAGGTTACCATAACGCACAGCCA, 0.236; to TCGAGTAGGTTAGTCGGGACATTCAGCCAACATA, 1.19. In turn, TATACAGGGTCAAAGGACAGAGTACGAATGTCGA gave a PBM binding z-score of 4.6. The sequence CCGACTGGGGCAAGGTTACCATGACGCACAGCCA had a PBM binding z-score of -0.0991.

For the sequence TCTAGCAGGCCAGAGGGTCACTTAAGAGGTACGG, the PBM binding z-score worked out at 1.26. In the case of CGTCCAAGGTTAGAGAGGTCAGTGAATGCCGAGT, the PBM binding z-score is 5.7. GCATATAGGTAGTACAAGGTGAAAGTCCGATTGT gave a PBM binding z-score of 0.154. To CCGACTGGGGCAAAGCTTACCATACTCAGTACGA belongs -0.585.

With GCTAGTTGGTTAGTAAAAGGTCACACACCGGTCG, the PBM binding z-score came to 3.93. To CCTACTGAGCCATCAGGTCATTGATATCAACGTT belongs 2.15; to TCGCCTAGGTCATTCAGGGGCCAGTATAGAAAGC, 3.06; to GCTTACGGGTCAAAGGTTATAGCGTGAATAGAAT, 5.55. To TCTTGTAGATCAACAGGAGGTTATGAAAGATCGA belongs 0.761; to ATCTCTAGGTAACCACGTTCAGTGAATGCCGAAC, 0.175. To TCTCGGAGGACACGAAAGGTCAGACCTCGACATC belongs 3.52; to CCTAGTTGGTCAGGAGGTCACACTCCGGATATGA, 3.82; to CAGCCTAGGTCAGGGACAGTATAGGAGGAACGTT, 0.484.

As for TCTTGTAGATCAATAGAGGTCAAGAAAGTGCGCT, the PBM binding z-score came to 4.77. To TTACCAGGGTGAGCTGAGGTCGTTGATCCAACTC belongs 4.58.

These data come from the supplement of paper PMC6555819.
